Results published in PubChem BioAssay.
For some assays here: Potency and affinity values are given separately. Calls of active or inactive are those of the source. Unless noted, how the calls were made is not given here.

Assays:
[1] = antimalarial activity against Dd2 strain (AID 2302;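 active means growth inhibition above 50% at the single 2 µM test dose, taken to imply half-maximal potency below 2 µM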;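 further: 0% = DMSO untreated growth and 100% = chloroquine plus artemisinin killed control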); settings: P. falciparum Dd2 in RBCs, LDH growth readout, 72 h; at 2 µM; hits give high values
[2] = human hepatoma cell viability loss – ATP luminescence, cytotoxicity control for P. falciparum antimalarial project, primary screen (AID 2303;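 active means inhibition above 50%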;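 further: 0% = DMSO wells and 100% = digitonin-killed cells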); settings: HepG2 viability, 24-48 h, at 10 µM, hits give high values
[3] = target: L-lactate dehydrogenase (Plasmodium falciparum (isolate CDC / Honduras)) (UniProt Q27743); assay: PfLDH activity inhibition – cell lysate, 3D7 strain, counter-screen for P. falciparum growth inhibition project (AID 2304);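 further: 0% = vehicle and 100% = reference inhibitor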; settings: P. falciparum 3D7 crude extract, LDH APAD/NBT absorbance; at 2 µM; hits give high values
Sequence of L-lactate dehydrogenase (Plasmodium falciparum (isolate CDC / Honduras)) (Q27743 whole entry, looked up): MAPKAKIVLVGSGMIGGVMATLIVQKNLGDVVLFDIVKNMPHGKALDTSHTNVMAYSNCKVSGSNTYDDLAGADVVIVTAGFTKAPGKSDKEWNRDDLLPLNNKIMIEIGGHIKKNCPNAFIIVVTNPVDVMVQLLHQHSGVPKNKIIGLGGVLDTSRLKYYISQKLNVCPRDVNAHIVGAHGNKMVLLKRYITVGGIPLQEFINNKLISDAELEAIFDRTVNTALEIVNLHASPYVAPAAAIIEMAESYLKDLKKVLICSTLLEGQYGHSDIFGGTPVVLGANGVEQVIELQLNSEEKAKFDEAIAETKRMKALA

[4] = inhibition of 3D7 malaria parasite growth – strain 3D7 (AID 2306);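 further: 0% = DMSO wells and 100% = chloroquine plus artemisinin control wells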; settings: P. falciparum 3D7 erythrocytic growth, LDH absorbance, 72 h; at 2 µM; hits give high values
[5] = target: Calcium-dependent protein kinase 1 (Plasmodium falciparum (isolate 3D7)) (UniProt P62344); assay: PfCDPK1 kinase inhibitors, biochemical, TCAMS library (AID 1159585; cut-off not given, nearly all actives have IC50 up to about 0.98 µM;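 further: inhibitors leave more ATP so luminescence rises with inhibition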); settings: recombinant PfCDPK1, Kinase-Glo ATP depletion luminescence
Sequence of Calcium-dependent protein kinase 1 (Plasmodium falciparum (isolate 3D7)) (P62344 whole entry, looked up): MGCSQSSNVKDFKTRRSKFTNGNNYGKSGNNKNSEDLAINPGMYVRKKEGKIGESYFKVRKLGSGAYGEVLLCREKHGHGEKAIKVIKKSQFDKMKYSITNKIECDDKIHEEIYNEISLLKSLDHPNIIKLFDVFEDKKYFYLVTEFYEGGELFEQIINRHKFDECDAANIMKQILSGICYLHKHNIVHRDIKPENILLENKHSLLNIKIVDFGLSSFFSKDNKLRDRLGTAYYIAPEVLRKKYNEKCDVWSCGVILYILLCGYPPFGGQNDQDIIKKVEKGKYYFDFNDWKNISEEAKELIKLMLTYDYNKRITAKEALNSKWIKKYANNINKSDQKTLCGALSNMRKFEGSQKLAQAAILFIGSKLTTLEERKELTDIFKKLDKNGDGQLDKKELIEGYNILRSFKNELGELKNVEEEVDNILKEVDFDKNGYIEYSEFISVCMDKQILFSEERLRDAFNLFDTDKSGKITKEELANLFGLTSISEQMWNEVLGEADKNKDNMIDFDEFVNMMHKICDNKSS

[6] = target: Plasmodium falciparum protein kinase 6 (PK6, PF3D7_1337100) (UniProt Q8IDW1); assay: PfPK6 kinase inhibitors, biochemical, TCAMS library (AID 1159586); settings: recombinant PfPK6, Kinase-Glo ATP depletion luminescence
Sequence of Plasmodium falciparum protein kinase 6 (PK6, PF3D7_1337100) (Q8IDW1 1-305): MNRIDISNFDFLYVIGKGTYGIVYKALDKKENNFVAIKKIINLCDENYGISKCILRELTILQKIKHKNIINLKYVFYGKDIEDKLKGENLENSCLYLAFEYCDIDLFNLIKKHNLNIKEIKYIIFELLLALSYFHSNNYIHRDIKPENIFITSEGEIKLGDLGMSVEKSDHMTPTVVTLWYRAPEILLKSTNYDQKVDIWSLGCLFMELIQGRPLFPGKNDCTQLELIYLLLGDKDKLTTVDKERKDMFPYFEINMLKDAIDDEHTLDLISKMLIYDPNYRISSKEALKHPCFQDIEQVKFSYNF

[7] = target: Protein kinase 7 (PK7), Plasmodium falciparum 3D7 (PF3D7_0213400) (UniProt Q7YTF7); assay: inhibition of Plasmodium PK7 catalytic activity – biochemical, TCAMS antimalarial set, Kinase-Glo luminescence (AID 1159587); settings: recombinant PfPK7, Kinase-Glo ATP depletion luminescence
Sequence of Protein kinase 7 (PK7), Plasmodium falciparum 3D7 (PF3D7_0213400) (Q7YTF7 1-343): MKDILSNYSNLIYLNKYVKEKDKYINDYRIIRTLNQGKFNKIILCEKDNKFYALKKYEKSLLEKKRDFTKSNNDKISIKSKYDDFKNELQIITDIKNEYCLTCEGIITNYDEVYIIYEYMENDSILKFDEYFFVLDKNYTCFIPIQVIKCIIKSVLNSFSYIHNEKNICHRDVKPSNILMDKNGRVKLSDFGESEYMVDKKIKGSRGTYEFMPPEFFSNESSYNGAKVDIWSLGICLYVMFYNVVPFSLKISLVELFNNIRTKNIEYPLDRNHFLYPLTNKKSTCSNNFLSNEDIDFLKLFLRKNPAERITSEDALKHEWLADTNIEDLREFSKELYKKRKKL

[8] = target: Calcium-dependent protein kinase 4 (Plasmodium falciparum (isolate 3D7)) (UniProt Q8IBS5); assay: PfCDPK4 kinase inhibitors, biochemical, TCAMS library (AID 1159588; cut-off not given, nearly all actives have IC50 up to about 0.91 µM); settings: recombinant PfCDPK4, Kinase-Glo ATP depletion luminescence
Sequence of Calcium-dependent protein kinase 4 (Plasmodium falciparum (isolate 3D7)) (Q8IBS5 whole entry, looked up): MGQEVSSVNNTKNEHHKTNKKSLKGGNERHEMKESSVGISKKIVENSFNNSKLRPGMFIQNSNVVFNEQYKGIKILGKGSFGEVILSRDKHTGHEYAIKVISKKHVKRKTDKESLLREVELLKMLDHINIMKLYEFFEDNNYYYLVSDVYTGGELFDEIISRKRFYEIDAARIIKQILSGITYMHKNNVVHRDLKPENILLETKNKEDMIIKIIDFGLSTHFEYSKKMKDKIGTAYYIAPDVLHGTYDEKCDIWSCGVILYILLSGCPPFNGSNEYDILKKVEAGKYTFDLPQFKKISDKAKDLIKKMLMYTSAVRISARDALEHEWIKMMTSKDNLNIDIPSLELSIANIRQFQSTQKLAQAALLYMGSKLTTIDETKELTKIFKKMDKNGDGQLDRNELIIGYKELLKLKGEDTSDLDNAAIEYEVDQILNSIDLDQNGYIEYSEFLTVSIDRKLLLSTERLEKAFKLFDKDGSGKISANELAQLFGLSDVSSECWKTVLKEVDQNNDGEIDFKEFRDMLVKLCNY

CCN(CC)S(=O)(=O)c1ccc(C(=O)Oc2ccccc2N(Cc2ccc(OC)cc2)C2=NS(=O)(=O)c3ccccc32)cc1
inactive: inhibition [2] 0% | inhibition [3] -3% | outcome [5] | outcome [6] | outcome [7] | outcome [8]
active: growth inhibition [1] 63% | growth inhibition [4] 98%

Cc1ccc(S(=O)(=O)NC2=NC(C)(C)N(OCc3ccc(Cl)c(Cl)c3)C(N)=N2)cc1
active: growth inhibition [4] 88%
inactive: growth inhibition [1] -3% | inhibition [2] -5% | inhibition [3] 3% | outcome [5] | outcome [6] | outcome [7] | outcome [8]

CC1(C)N=C(N)N=C(N)N1OCCCOc1ccccc1Cl
inactive: inhibition [3] 1% | outcome [5] | outcome [6] | outcome [7] | outcome [8]
active: growth inhibition [1] 94% | inhibition [2] 64% | growth inhibition [4] 96%

Cc1cc2nc(-c3ccc(OCC(=O)NCc4ccc(C(C)(C)C)cc4)cc3)[nH]c2cc1C
inactive: growth inhibition [1] 0% | inhibition [2] 11% | inhibition [3] 2% | outcome [5] | outcome [6] | outcome [7] | outcome [8]
active: growth inhibition [4] 94%

Cc1cc(NC(=O)c2coc3cc(F)c(N4C[C@@H](C)N(C)[C@@H](C)C4)cc23)ccc1-n1ccnc1
inactive: growth inhibition [1] 42% | inhibition [2] -9% | inhibition [3] -3% | outcome [5] | outcome [6] | outcome [7] | outcome [8]
active: growth inhibition [4] 96%

CC(C)C(NC(=O)Cc1cccc2ccccc12)C(=O)Nc1cccc(C#N)c1 (stereo not given)
inactive: inhibition [2] -3% | inhibition [3] 0% | outcome [5] | outcome [6] | outcome [7] | outcome [8]
active: growth inhibition [1] 91% | growth inhibition [4] 92%

COc1ccc(Nc2nc(NCc3ccco3)c3ccccc3n2)cc1
active: growth inhibition [1] 76% | growth inhibition [4] 99%
inactive: inhibition [2] 38% | inhibition [3] -4% | outcome [5] | outcome [6] | outcome [7] | outcome [8]

CC[C@H](C)CNC(=O)c1ccc(-c2cccc(CN3CCC(N4CCCC4)CC3)c2)nc1
inactive: growth inhibition [1] 7% | inhibition [2] -1% | inhibition [3] -7% | outcome [5] | outcome [6] | outcome [7] | outcome [8]
active: growth inhibition [4] 91%

O=C(Nc1cccc(-c2ccc(-c3nc4ccccc4[nH]3)cc2)c1)c1ccncc1
inactive: inhibition [2] 30% | inhibition [3] -1% | outcome [5] | outcome [6] | outcome [7] | outcome [8]
active: growth inhibition [1] 58% | growth inhibition [4] 100%

CC(C)(C)c1ccc(CN2CCC(NC(=O)c3ccc(-c4ccccc4F)s3)CC2)cc1
active: growth inhibition [4] 85%
inactive: growth inhibition [1] 37% | inhibition [2] 36% | inhibition [3] 0% | outcome [5] | outcome [6] | outcome [7] | outcome [8]

Cc1nc(-c2cccc(C(=O)N(Cc3cncn3Cc3cccc(C(F)(F)F)c3)CC3CC3)c2)cs1
active: growth inhibition [4] 97%
inactive: growth inhibition [1] 17% | inhibition [2] 7% | inhibition [3] 4% | outcome [5] | outcome [6] | outcome [7] | outcome [8]

O=C(c1cncc(-c2ccccc2)c1)N(Cc1cncn1Cc1ccccc1F)CC1CC1
active: growth inhibition [4] 100%
inactive: growth inhibition [1] 0% | inhibition [2] -5% | inhibition [3] -4% | outcome [5] | outcome [6] | outcome [7] | outcome [8]

Cc1cc(NN=CC=Cc2ccccc2)c2cc(F)ccc2n1
inactive: growth inhibition [1] 36% | inhibition [2] 8% | inhibition [3] -2% | outcome [5] | outcome [6] | outcome [7] | outcome [8]
active: growth inhibition [4] 101%

CN(C)c1ccc(N2C(N)=NC(N)=NC23CCCC3)cc1
inactive: growth inhibition [1] 0% | inhibition [2] 1% | inhibition [3] -2% | outcome [5] | outcome [6] | outcome [7] | outcome [8]
active: growth inhibition [4] 97%

CCn1cc(-c2cc(C(=O)Nc3ccc(OC)cc3C)c3ccccc3n2)c(C)n1
inactive: inhibition [2] -5% | inhibition [3] 2% | outcome [5] | outcome [6] | outcome [7] | outcome [8]
active: growth inhibition [1] 100% | growth inhibition [4] 97%

O=C(Cn1c(CCc2cccc(F)c2F)nc(=O)c2ccccc21)N(CCCN1CCCC1)Cc1ccc(-c2ccc(C(F)(F)F)cc2)cc1
active: growth inhibition [1] 80% | inhibition [2] 54% | growth inhibition [4] 101%
inactive: inhibition [3] 4% | outcome [5] | outcome [6] | outcome [7] | outcome [8]

CN(C)CCCOc1ccc(-c2csc(NC(N)=NCc3ccccc3)n2)cc1
active: growth inhibition [1] 97% | inhibition [2] 57% | growth inhibition [4] 100%
inactive: inhibition [3] 5% | outcome [5] | outcome [6] | outcome [7] | outcome [8]

COc1ccc(Cn2c(N3CCN(S(=O)(=O)c4ccc(OC)cc4)CC3)nc3c2c(=O)n(CC2CC2)c(=O)n3CC2CC2)cc1
inactive: growth inhibition [1] 39% | inhibition [2] -12% | inhibition [3] -3% | outcome [5] | outcome [6] | outcome [7] | outcome [8]
active: growth inhibition [4] 92%

CC(=O)N(C)C1CCN(Cc2cccc(-c3ccc(-c4nc5ccc(C(F)(F)F)cc5[nH]4)cc3)c2)C1 (stereo not given)
inactive: inhibition [2] 31% | inhibition [3] 3% | outcome [5] | outcome [6] | outcome [7] | outcome [8]
active: growth inhibition [1] 94% | growth inhibition [4] 100%

COc1cc(Cc2cnc(N)nc2N)ccc1OCc1ccc(F)c(F)c1
inactive: growth inhibition [1] 31% | inhibition [2] 10% | inhibition [3] 3% | outcome [5] | outcome [6] | outcome [7] | outcome [8]
active: growth inhibition [4] 90%

O=C(Nc1cccc(C(F)(F)F)c1)Nc1ccc(Cl)c(C(F)(F)F)c1
inactive: inhibition [2] -4% | inhibition [3] -6% | outcome [5] | outcome [6] | outcome [7] | outcome [8]
active: growth inhibition [1] 99% | growth inhibition [4] 99%

CC(C)CNC(=O)c1cncc(-c2ccc(CNC3Cc4ccccc4C3)cc2)c1
inactive: growth inhibition [1] 37% | inhibition [2] 5% | inhibition [3] 0% | outcome [5] | outcome [6] | outcome [7] | outcome [8]
active: growth inhibition [4] 99%

Cc1c(Cn2ncc(N3CCC(N)CC3)c(Cl)c2=O)cccc1NC(=O)Nc1ccc(-c2ccccc2)cc1
active: growth inhibition [4] 97%
inactive: growth inhibition [1] 43% | inhibition [2] 19% | inhibition [3] -1% | outcome [5] | outcome [6] | outcome [7] | outcome [8]

COc1cc(NC(=O)c2cccs2)c(OC)cc1NC(=O)Nc1cccc(Cl)c1
active: growth inhibition [4] 83%
inactive: growth inhibition [1] 10% | inhibition [2] 5% | inhibition [3] -3% | outcome [5] | outcome [6] | outcome [7] | outcome [8]

NC1=NC2(CCCCC2)N(OCC2CCCCC2)C(N)=N1
active: inhibition [2] 70% | growth inhibition [4] 96%
inactive: growth inhibition [1] 49% | inhibition [3] 0% | outcome [5] | outcome [6] | outcome [7] | outcome [8]

O=C(NCc1ccc(Cl)c(Cl)c1)c1ccc(-c2nc3ccc(F)cc3[nH]2)cc1
inactive: growth inhibition [1] 9% | inhibition [2] 0% | inhibition [3] 1% | outcome [5] | outcome [6] | outcome [7] | outcome [8]
active: growth inhibition [4] 93%

O=C(Nc1ccc(CN2CCOCC2)cc1)c1ccc(-c2ccc(Cl)cc2)o1
inactive: growth inhibition [1] 11% | inhibition [2] 22% | inhibition [3] -6% | outcome [5] | outcome [6] | outcome [7] | outcome [8]
active: growth inhibition [4] 98%

COc1ccc2nc3cc(Cl)ccc3c(NCCCN3CCNCC3)c2c1
inactive: inhibition [2] 18% | inhibition [3] -3% | outcome [5] | outcome [6] | outcome [7] | outcome [8]
active: growth inhibition [1] 74% | growth inhibition [4] 104%

Cc1cc(OCC2CCN(c3ncc(C(=O)Nc4ccccc4)cc3Cl)CC2)ccc1F
inactive: inhibition [2] 27% | inhibition [3] -2% | outcome [5] | outcome [6] | outcome [7] | outcome [8]
active: growth inhibition [1] 87% | growth inhibition [4] 91%

Cc1cccc2[nH]c(-c3ccc(-c4ccc(CNCCc5ccncc5)cc4)cc3)nc12
active: growth inhibition [1] 98% | growth inhibition [4] 100%
inactive: inhibition [2] 34% | inhibition [3] 0% | outcome [5] | outcome [6] | outcome [7] | outcome [8]

CN1CCN(c2ccnc3ccc(NC(=O)Nc4ccc5c(c4)CCCC5=O)cc23)CC1
active: growth inhibition [1] 90% | growth inhibition [4] 101%
inactive: inhibition [2] 8% | inhibition [3] 4% | outcome [5] | outcome [6] | outcome [7] | outcome [8]

OC(CNCc1ccccc1OCc1ccccc1)c1cccc(C(F)(F)F)c1 (stereo not given)
inactive: inhibition [2] 12% | inhibition [3] -2% | outcome [5] | outcome [6] | outcome [7] | outcome [8]
active: growth inhibition [1] 99% | growth inhibition [4] 99%

C[C@H](Cc1ccc(OCCNC[C@H](O)c2cccc(Cl)c2)cc1)NC[C@H](O)c1ccc(Cl)c(Cl)c1
active: growth inhibition [1] 64% | inhibition [2] 69% | growth inhibition [4] 83%
inactive: inhibition [3] 4% | outcome [5] | outcome [6] | outcome [7] | outcome [8]

O=C(O)C[C@H](NC(=O)CCCNC(=O)c1cccc(-c2ccc(Cl)c(Cl)c2)c1)C(=O)O
inactive: growth inhibition [1] -4% | inhibition [2] 5% | inhibition [3] -3% | outcome [5] | outcome [6] | outcome [7] | outcome [8]
active: growth inhibition [4] 91%

CN(c1ccccc1C(=O)Nc1ccccc1Oc1ccccc1)S(=O)(=O)c1ccccc1
inactive: inhibition [2] 2% | inhibition [3] -2% | outcome [5] | outcome [6] | outcome [7] | outcome [8]
active: growth inhibition [1] 80% | growth inhibition [4] 90%

COc1cc(F)c2ncc(C#N)c(CCN3CCC(NCc4ccc5c(c4)OCCO5)CC3)c2c1
inactive: inhibition [2] 5% | inhibition [3] -7% | outcome [5] | outcome [6] | outcome [7] | outcome [8]
active: growth inhibition [1] 59% | growth inhibition [4] 97%

NC(=O)c1cccc(CN2Cc3ccccc3OC3(CCN(Cc4c[nH]c5cnccc45)CC3)C2)c1
inactive: growth inhibition [1] 2% | inhibition [2] 9% | inhibition [3] -2% | outcome [5] | outcome [6] | outcome [7] | outcome [8]
active: growth inhibition [4] 94%

N#Cc1ccc(CNCCCCCCCNCc2ccc(-c3ccccc3)cc2)cc1
active: growth inhibition [4] 87%
inactive: growth inhibition [1] 10% | inhibition [2] 19% | inhibition [3] 3% | outcome [5] | outcome [6] | outcome [7] | outcome [8]

COc1ccc(CNCc2ccc(-c3cccc(-c4nc5c(C)cccc5[nH]4)c3)cc2)cc1
inactive: inhibition [3] -7% | outcome [5] | outcome [6] | outcome [7] | outcome [8]
active: growth inhibition [1] 101% | inhibition [2] 69% | growth inhibition [4] 102%

CCc1ccccc1NC(=O)CN1CCN(c2ncnc3scc(-c4ccc(F)cc4)c23)CC1
active: growth inhibition [1] 62% | growth inhibition [4] 83%
inactive: inhibition [2] 6% | inhibition [3] -2% | outcome [5] | outcome [6] | outcome [7] | outcome [8]
